Assay [1] relates to PRMT1 (protein arginine N-methyltransferase 1). The assay can be described thus: PRMT1 binders on small-molecule microarrays, primary screen, biochemical, small-molecule microarray, 635 nm fluorescence (AID 1088).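 Further: binding of Prmt1 protein to compounds spotted on small-molecule microarray slides.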 To be noted: small-molecule microarray binding, higher = more signal.
The nature of assay [2]: yeast growth modulation, basal conditions, primary screen, YJM789 clinical isolate, OD600, 24 h (AID 1089).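 Further: growth of clinical yeast isolate S. cerevisiae YJM 789 seeded 1000 cells per well; test concentration not given here.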 The settings on record: S. cerevisiae YJM789 growth, higher = more signal, called active from +8 up or from −8 down.
Assay [3] can be described thus: fission yeast growth modulation, primary screen, strain 972, OD600, 24 h, no modulator (AID 1090).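 Further: basal condition with compound alone and no growth modifier present; test concentration not given here.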 The settings on record: S. pombe 972 growth, higher = more signal, called active from +8 up or from −8 down.
Assay [4] is described as follows: S. cerevisiae growth modulation with rapamycin, primary screen, strain BY4716, OD600, 96 h (AID 1091). Further: test concentration not given here. To be noted: higher = more signal, called active from +8 up or from −8 down.
The target in assay [5] is Torsin-1A-interacting protein 2 (Homo sapiens) (UniProt Q8NFQ8). In words: LULL1 binders on small-molecule microarray, primary screen, cell lysate, human LULL1 lysate, 635/667 nm fluorescence (AID 1092).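 Further: probe is lysate of COS7 cells overexpressing human LULL1; score merges per-feature 667 nm fluorescence with signal-to-noise.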 The settings on record: hLULL1 lysate binding, 635 nm fluorescence, higher = more signal.
Assay [6] can be described thus: E. coli growth modulation, two-sided OD650, primary screen, E. coli filamentation project, strain DRC41, 24 h (AID 1093).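 Further: MC1000 strain lacking acrAB efflux and sulA so SOS filamentation is blocked; test concentration not given here.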 To be noted: OD650, 24 h, higher = more signal, called active from +8 up or from −8 down.
The nature of assay [7]: small-molecule microarray binders of probe aLefty2, primary screen, biochemical, biotinylated probe, 635/667 nm fluorescence (AID 1094).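 Further: score merges spot fluorescence near 667 nm with spot signal-to-noise ratio.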 The settings on record: higher = more signal.
The subject of assay [8] is Noggin (protein binding on small-molecule microarray). The assay can be described thus: Noggin binders on small-molecule microarray, primary screen, biochemical, 635/667 nm fluorescence (AID 1095).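 Further: score merges 667 nm feature fluorescence with signal to noise over triplicate slides.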 The settings on record: 635 nm fluorescence, higher = more signal.
Assay [9] concerns the target Neurogenic locus notch homolog protein 3 (Homo sapiens) (UniProt Q9UM47). The assay can be described thus: NOTCH3 binders on small-molecule microarray, primary screen, biochemical, 635/667 nm fluorescence (AID 1096). To be noted: NOTCH3 binding, 635 nm fluorescence, higher = more signal.
Assay [10] is described as follows: small-molecule microarray binders of probe aEGFR, primary screen, biochemical, biotinylated probe, 635/667 nm fluorescence (AID 1097).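 Further: probe is a biotinylated anti-EGFR antibody binding compounds printed on slides; score combines fluorescence near 667 nm and signal to noise of each spot.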 The settings on record: higher = more signal.
In assay [11] the test system is Plasmodium falciparum Sir2 (PF13_0152, Sir2A). In words: pfSir2 binders on small-molecule microarrays, primary screen, biochemical, small-molecule microarray, 635 nm fluorescence (AID 1098).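 Further: score merges spot fluorescence intensity with its signal-to-noise ratio.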 The settings on record: small-molecule microarray binding, fluorescence 635 nm; higher = more signal.
A short description of assay [12]: small-molecule microarray binders of probe aDKK1, primary screen, biochemical, biotinylated probe, 635/667 nm fluorescence (AID 1099).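 Further: score merges 667nm spot fluorescence with signal to noise across triplicate slides; reference of the scale not given here.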 To be noted: higher = more signal.
Assay [13] in a line: small-molecule microarray binders of probe aCHRDL2, primary screen, biochemical, biotinylated probe, 635/667 nm fluorescence (AID 1100). The settings on record: higher = more signal.
Assay [14] is described as follows: splicing luciferase reporter signal modulators, primary screen, spliceosome inhibition project, cell-based, HEK293, splice +/- reporter (AID 1101).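 Further: HEK293 cells carrying a splicing-competent luciferase reporter gene; test concentration not given here.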 The settings on record: luminescence, 24 h, higher = more signal, called active from +8 up or from −8 down.
The target in assay [15] is Fibroblast growth factor 10 (Homo sapiens) (UniProt O15520). The assay can be described thus: FGF10 binders on small-molecule microarrays, primary screen, biochemical, small-molecule microarray, 635 nm fluorescence (AID 1102). To be noted: FGF10 binding, fluorescence 635 nm, higher = more signal.
Assay [16] relates to glycogen synthase kinase-3 (GSK3A per assay name; protocol says GSK3B). The assay can be described thus: GSK3 binders on small-molecule microarrays, primary screen, biochemical, small-molecule microarray, 635 nm fluorescence, GSK3A (AID 1103). Further: the record names both GSK3A and GSK3B. The settings on record: small-molecule microarray binding, fluorescence 635 nm; higher = more signal.
For assay [17], the target named is Epidermal growth factor receptor (Homo sapiens) (UniProt P00533). The assay can be described thus: EGFR binders on small-molecule microarrays, primary screen, biochemical, small-molecule microarray, 635 nm fluorescence (AID 1104).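 Further: score merges 667 nm emission intensity with spot signal to noise over triplicate slides.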 To be noted: EGFR binding, higher = more signal.
For assay [18], the target named is Follistatin-related protein 3 (Homo sapiens) (UniProt O95633). In words: FSTL3 binders on small-molecule microarrays, primary screen, biochemical, small-molecule microarray, 635 nm fluorescence (AID 1105).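 Further: score merges emission near 667 nm and signal to noise per printed spot across three slides.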 To be noted: FSTL3 binding, higher = more signal.
The target in assay [19] is Dickkopf-related protein 1 (Homo sapiens) (UniProt O94907). In words: DKK1 binders on small-molecule microarrays, primary screen, biochemical, small-molecule microarray, 635 nm fluorescence scan (AID 1106).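 Further: score merges emission near 667 nm with signal to noise over three replicate slides.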 To be noted: DKK1 binding, higher = more signal.
In assay [20] the test system is Inhibin beta A chain (activin A). In words: INHBA (activin A) binders on microarrays, primary screen, biochemical, small-molecule microarray, 635 nm fluorescence scan (AID 1107).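 Further: mouse activin A protein probed at 4.33 µg/mL on printed slides; score merges bound-protein fluorescence near 667 nm with spot signal-to-noise.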 To be noted: small-molecule microarray binding, higher = more signal.

The text below walks through data of PubChem BioAssay.

SMILES strings stand for the structures. Activity calls are given as the source filed them.

Sequence of Dickkopf-related protein 1 (Homo sapiens) (O94907 whole entry, looked up): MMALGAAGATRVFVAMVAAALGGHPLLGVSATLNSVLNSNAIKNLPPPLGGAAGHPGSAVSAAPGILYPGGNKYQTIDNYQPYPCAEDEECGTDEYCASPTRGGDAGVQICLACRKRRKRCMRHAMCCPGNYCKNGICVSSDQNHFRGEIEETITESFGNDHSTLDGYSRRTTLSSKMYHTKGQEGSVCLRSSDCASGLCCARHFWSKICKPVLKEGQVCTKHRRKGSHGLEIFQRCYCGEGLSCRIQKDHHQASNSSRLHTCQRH
Sequence of Epidermal growth factor receptor (Homo sapiens) (P00533 whole entry, looked up): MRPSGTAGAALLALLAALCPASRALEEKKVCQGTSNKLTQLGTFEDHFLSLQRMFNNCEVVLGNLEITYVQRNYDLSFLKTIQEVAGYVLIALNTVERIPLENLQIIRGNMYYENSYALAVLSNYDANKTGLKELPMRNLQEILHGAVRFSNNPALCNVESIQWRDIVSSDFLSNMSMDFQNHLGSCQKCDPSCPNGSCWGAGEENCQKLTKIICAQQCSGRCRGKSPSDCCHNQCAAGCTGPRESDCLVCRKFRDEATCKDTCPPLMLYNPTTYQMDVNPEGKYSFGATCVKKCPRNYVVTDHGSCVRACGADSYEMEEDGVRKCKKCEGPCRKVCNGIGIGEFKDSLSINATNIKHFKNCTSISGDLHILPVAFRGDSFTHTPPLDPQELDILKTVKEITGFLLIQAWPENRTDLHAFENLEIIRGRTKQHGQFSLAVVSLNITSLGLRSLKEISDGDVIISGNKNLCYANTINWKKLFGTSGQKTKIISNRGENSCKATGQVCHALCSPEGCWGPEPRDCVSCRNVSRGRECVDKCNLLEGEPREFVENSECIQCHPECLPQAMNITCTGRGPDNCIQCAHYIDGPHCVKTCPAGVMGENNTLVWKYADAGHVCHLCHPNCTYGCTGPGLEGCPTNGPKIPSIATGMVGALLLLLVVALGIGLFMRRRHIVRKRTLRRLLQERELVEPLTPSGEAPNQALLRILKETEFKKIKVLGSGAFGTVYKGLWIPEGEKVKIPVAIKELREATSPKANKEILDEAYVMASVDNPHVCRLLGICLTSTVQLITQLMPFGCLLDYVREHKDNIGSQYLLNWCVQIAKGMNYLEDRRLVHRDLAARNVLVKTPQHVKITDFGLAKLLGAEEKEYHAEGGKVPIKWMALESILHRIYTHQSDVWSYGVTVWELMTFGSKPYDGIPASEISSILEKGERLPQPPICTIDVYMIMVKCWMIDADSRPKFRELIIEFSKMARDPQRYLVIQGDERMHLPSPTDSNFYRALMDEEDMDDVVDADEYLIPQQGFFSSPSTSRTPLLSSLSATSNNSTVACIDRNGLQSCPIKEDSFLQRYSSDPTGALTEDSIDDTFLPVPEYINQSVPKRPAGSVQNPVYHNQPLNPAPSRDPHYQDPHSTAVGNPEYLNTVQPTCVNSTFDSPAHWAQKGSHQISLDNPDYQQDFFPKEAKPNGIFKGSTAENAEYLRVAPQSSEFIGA
Sequence of Neurogenic locus notch homolog protein 3 (Homo sapiens) (Q9UM47 whole entry, looked up): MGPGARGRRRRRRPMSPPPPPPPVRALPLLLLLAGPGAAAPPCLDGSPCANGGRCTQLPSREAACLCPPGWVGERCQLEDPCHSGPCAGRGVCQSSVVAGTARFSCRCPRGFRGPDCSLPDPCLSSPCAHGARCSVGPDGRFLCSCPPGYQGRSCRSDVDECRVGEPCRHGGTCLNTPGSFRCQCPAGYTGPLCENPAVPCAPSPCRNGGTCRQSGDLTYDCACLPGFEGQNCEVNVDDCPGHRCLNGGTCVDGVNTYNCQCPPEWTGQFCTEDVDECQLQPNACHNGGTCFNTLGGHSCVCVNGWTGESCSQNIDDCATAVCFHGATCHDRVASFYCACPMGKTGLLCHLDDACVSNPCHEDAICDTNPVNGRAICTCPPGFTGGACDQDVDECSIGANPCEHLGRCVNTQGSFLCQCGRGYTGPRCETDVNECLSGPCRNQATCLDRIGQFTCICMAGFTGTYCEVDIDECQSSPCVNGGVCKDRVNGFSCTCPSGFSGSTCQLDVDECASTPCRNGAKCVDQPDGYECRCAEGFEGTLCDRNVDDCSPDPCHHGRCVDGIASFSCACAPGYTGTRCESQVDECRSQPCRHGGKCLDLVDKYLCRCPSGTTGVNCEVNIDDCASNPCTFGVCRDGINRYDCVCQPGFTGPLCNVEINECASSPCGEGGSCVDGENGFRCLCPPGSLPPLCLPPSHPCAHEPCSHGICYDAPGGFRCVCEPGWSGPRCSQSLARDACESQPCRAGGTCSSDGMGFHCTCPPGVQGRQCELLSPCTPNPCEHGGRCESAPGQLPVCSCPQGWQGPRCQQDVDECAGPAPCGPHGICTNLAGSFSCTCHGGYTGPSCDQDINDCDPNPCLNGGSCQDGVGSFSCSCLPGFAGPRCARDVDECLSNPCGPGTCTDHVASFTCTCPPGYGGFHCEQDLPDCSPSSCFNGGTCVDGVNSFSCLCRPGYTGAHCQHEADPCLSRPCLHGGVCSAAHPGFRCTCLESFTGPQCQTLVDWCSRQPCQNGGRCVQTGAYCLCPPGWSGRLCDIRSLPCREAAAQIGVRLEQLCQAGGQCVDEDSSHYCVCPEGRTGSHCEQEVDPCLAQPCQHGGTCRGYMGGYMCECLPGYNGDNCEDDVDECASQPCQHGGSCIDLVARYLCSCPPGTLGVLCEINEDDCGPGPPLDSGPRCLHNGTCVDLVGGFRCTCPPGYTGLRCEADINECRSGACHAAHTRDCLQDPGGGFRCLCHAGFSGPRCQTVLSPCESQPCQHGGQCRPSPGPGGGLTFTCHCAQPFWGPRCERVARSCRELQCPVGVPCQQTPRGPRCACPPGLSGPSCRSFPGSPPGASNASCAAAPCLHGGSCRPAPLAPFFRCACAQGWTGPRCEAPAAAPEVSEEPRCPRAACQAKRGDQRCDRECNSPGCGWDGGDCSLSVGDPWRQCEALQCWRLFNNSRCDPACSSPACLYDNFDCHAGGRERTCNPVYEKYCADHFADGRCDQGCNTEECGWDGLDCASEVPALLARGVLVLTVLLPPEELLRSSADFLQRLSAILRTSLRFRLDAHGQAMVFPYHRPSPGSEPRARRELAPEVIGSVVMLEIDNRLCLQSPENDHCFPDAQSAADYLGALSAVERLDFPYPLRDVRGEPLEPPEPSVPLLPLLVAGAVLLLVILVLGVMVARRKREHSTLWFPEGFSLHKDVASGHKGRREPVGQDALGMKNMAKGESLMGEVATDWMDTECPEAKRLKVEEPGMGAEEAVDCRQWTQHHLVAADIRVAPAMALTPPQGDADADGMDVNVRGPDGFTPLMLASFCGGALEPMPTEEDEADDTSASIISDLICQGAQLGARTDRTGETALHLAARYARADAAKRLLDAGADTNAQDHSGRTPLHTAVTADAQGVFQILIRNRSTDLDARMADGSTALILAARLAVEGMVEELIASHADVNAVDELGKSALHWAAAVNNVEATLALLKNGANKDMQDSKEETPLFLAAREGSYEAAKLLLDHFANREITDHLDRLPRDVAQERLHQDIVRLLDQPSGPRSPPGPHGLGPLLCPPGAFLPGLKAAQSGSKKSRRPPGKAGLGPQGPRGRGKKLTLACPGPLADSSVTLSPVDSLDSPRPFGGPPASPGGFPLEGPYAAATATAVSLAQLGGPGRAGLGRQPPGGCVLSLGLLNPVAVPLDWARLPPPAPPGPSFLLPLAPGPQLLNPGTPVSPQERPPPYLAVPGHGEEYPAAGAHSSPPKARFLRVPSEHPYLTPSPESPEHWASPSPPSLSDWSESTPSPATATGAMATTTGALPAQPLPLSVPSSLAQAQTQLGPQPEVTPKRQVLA
Sequence of Fibroblast growth factor 10 (Homo sapiens) (O15520 whole entry, looked up): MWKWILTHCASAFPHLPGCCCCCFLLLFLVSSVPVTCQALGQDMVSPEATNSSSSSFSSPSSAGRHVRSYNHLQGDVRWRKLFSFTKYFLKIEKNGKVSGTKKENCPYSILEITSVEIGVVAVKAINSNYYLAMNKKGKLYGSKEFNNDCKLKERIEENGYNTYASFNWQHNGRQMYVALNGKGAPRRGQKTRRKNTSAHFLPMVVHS
Sequence of Follistatin-related protein 3 (Homo sapiens) (O95633 whole entry, looked up): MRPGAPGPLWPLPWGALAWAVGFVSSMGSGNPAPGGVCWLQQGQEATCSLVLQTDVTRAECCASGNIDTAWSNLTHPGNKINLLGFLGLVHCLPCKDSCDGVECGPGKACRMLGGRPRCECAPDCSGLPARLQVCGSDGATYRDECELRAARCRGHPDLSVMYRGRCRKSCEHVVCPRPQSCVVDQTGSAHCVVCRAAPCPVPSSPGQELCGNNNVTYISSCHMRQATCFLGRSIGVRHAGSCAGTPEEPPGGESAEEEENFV
Sequence of Torsin-1A-interacting protein 2 (Homo sapiens) (Q8NFQ8 whole entry, looked up): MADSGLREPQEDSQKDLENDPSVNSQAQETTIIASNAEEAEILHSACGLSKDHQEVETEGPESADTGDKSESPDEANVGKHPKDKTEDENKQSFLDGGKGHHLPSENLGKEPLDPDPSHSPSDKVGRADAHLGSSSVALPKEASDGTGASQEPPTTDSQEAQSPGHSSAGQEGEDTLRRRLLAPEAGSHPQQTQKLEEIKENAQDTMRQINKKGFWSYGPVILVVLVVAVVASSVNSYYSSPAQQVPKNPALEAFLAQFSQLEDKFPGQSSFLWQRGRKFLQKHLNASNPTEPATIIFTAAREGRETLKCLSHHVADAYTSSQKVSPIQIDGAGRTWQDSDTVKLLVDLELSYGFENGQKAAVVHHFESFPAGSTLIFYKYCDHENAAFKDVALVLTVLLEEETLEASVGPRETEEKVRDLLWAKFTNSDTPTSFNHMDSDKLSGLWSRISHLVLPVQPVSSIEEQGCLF

`O=C/C=C/c1ccccc1Cl`: the composite z-score was -0.284 in [1]; 0.54 in assay [5]; -0.0336 in [7]; -0.479 in assay [8]; -0.709 in [9]; -0.18 in assay [10]. The composite z-score in assay [11] was 1.67; in assay [12], 0.265; in assay [13], 0.405; in assay [15], 0.0974; in assay [16], -0.71; in assay [17], -0.336. For the same compound, the composite z-score is -0.62 in [18], -0.485 in assay [19] and 0.325 in assay [20]. Also, the z-score in assay [2] is 1.68 (inactive); in assay [3], -11 (active); in assay [4] it was -0.6 (inactive); in assay [6], 0.0791 (inactive); in assay [14] it was 0.0402 (inactive).

Consider `C=CC[C@]1(C(=O)O)N=C(c2ccc(OCCCO)cc2)O[C@H]1c1ccccc1N=[N+]=[N-]`, for which the composite z-score was -0.417 in [1]; 2.62 in [5]; 0.0313 in [7]; -0.491 in assay [8]; -0.33 in assay [9]; -0.0059 in [10]. The composite z-score in [11] was 1.75; in [12], 0.623; in assay [13] it was 1.05; in assay [15], -0.103; in assay [16], -0.335; in assay [17], -0.18. Moreover, the values for the composite z-score in assay [18], in [19] and in assay [20] were -0.214, -0.651 and 1.43, respectively. In addition, the z-score in assay [2] is 0.942 (inactive); in assay [3] it was -0.155 (inactive); in assay [4], -0.336 (inactive); in [6] it was 1.32 (inactive); in [14], -0.627 (inactive).

Regarding `[N-]=[N+]=NCc1ccccc1C[C@@]1(C(=O)N2CCOCC2)N=C(c2ccc(OCCCO)cc2)O[C@@H]1c1ccccc1N=[N+]=[N-]`, the composite z-score in assay [1] turned out to be 1.56; in assay [5], 3.16; in [7] it was 0.557; in assay [8] it was 0.41; in assay [9] it was 1.08; in assay [10] it was 0.318. Also, the composite z-score is 1.45 in assay [11]; 1.41 in [12]; 1.31 in assay [13]; 1.42 in assay [15]; 0.683 in [16]; -0.11 in assay [17]. The composite z-score in [18] was 0.436; in assay [19], -0.433; in assay [20], 1.32. Moreover, the z-score was -0.788 (inactive) in assay [2]; -0.39 (inactive) in [3]; 6.02 (inactive) in assay [4]; 0.282 (inactive) in [6]; -0.531 (inactive) in assay [14].

Take `NC(=O)NCC#Cc1ccc2c(c1)[C@]1(C(=O)N2)[C@H](c2ccccc2OCCO)N2[C@H](c3ccccc3)[C@H](c3ccccc3)OC(=O)[C@H]2[C@@H]1C(=O)N1CCN(c2ncccn2)CC1`: the composite z-score in assay [1] is 1.54; in assay [5], 2.7; in assay [7] it was 0.276; in [8], 1.17; in assay [9], 1.02; in assay [10], -0.0286. The composite z-score in assay [11] was 0.722; in assay [12], 0.0815; in assay [13] it was 0.542; in assay [15], 0.651; in [16], 0.814; in [17], 0.251. The composite z-score in assay [18] was determined as 0.844; in assay [19], 0.133; in [20], 1.25. Further, the z-score was 1.73 (inactive) in assay [2]; 0.0422 (inactive) in assay [3]; 4.25 (inactive) in assay [4]; 2.9 (inactive) in assay [6]; 0.222 (inactive) in assay [14].

For the compound `CN1CCC(CCCO)=CC1C1CC1` (stereo not given), the composite z-score is 0.608 in assay [1]; -0.463 in [5]; -0.308 in assay [7]; 0.724 in assay [8]; 0.0618 in assay [9]; -0.104 in assay [10]. Also, the composite z-score in assay [11] was 0.537; in assay [12], -0.499; in assay [13], -0.896; in [15], 0.59; in assay [16], 0.348; in assay [17], 0.0647. Also, the composite z-score in assay [18] was found to be 0.0254; in assay [19], 0.293; in assay [20], 0.719. The z-score in assay [2] was -0.477 (inactive); in assay [3] it was -0.851 (inactive); in [4], -0.761 (inactive); in [6] it was 1.08 (inactive); in assay [14], -1.18 (inactive).
